Compounds with a hit are over-represented: about 2.5% of the library has one in this group of screens.
Cruzain noTriton: qHTS Assay for Promiscuous and Specific Inhibitors of Cruzain (without detergent); 200,000 compounds, 2.3% hits; AID 1476, 2009; purified cruzain, Z-FR-AMC fluorescence, no detergent; Cruzipain (Trypanosoma cruzi), P25779; Potency, µM, actives largely listed as inhibitors; note: nearly all actives have a fitted effect of over 40% in size
Target sequence (P25779 123-467 limits assumed): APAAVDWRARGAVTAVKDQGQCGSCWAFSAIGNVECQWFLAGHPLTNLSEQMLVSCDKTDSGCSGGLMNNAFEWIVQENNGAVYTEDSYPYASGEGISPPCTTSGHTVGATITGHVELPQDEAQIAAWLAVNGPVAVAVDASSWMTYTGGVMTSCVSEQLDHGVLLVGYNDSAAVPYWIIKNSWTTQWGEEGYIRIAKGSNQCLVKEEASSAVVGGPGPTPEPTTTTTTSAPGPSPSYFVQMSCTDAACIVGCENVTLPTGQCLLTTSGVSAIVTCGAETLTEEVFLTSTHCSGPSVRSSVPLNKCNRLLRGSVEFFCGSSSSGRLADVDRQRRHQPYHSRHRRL
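Purified cruzain at 1.5 nM, pre-incubated 15 min with compound at room temperature in 100 mM sodium acetate pH 5.5, 5 mM DTT, 0.00005% Triton X-100. Reaction started with 2 uM Z-FR-AMC; AMC fluorescence increase over 60 s gives rate.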
Cruzain inh Det: qHTS Assay for Promiscuous and Specific Inhibitors of Cruzain (with detergent); Cruzipain (Trypanosoma cruzi), P25779; purified cruzain, Z-FR-AMC fluorescence, 0.01% Triton; Potency, µM, actives largely listed as inhibitors; 200,000 compounds, 0.43% hits; AID 1478, 2009; note: nearly all actives have a fitted effect of over 40% in size
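In this qHTS format, compounds are incubated with 1.5 nM cruzain for 15 min at room temperature before 2 uM Z-FR-AMC is added. Release of AMC is followed at 360/450 nm, and progress is taken as the 60 s fluorescence difference.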
Of the large screens only hits and unclear results are named; the others gave an inactive call; ! = not confirmed by another sample. Calls come from the whole dose curve; as a rule, active = well fitted curve in the direction sought with a large enough effect; inconclusive = small, poorly fitted or top-dose-only effect, or another doubt; inactive = no such curve, though single readings can be large; an effect the other way counts as inactive or inconclusive.

Cc1cccc(OCC(=O)NC(Cc2ccccc2)C(=O)O)c1 (stereo unspecified)	none
CNC(=S)N/N=C/c1cn(CCOc2ccccc2OC)c2ccccc12	Cruzain noTriton 31.6µM
COc1ccc(Nc2nc3ccccc3c3nnc(C)n23)cc1Cl	Cruzain noTriton inconclusive
COc1cccc(-c2nc3c(C#N)c[nH]n3c2NC2CCCC2)c1OC	Cruzain noTriton inconclusive
O=S(=O)(c1ccc2nc(Nc3cccc(F)c3)ccc2c1)N1CCCC1	none
Cc1ccc2[nH]c(=O)c(CN(Cc3cccs3)Cc3nnnn3Cc3ccccc3)cc2c1	none
O=C(N/N=C\c1ccc(F)cc1)c1cc(OCC(F)(F)F)ccc1OCC(F)(F)F	none
COc1ccc(CNc2ncncc2-c2cccc(NS(C)(=O)=O)c2)c(OC)c1	none
Cc1cc2oc(=O)cc(-c3ccccc3)c2c(C)c1-c1cccc(N)c1	Cruzain noTriton inconclusive
COc1ccc(CNC(=O)c2nc(Cn3nc(C)c(Br)c3C)no2)cc1OC	none
CCC(C(=O)N1CCN(c2ccccc2F)CC1)n1nc(C)c2sc3ccccc3c2c1=O (stereo unspecified)	none
CC(=O)c1ccc(NC(=O)c2ccc3nc(-c4ccco4)c(-c4ccco4)nc3c2)cc1	Cruzain noTriton inconclusive, Cruzain inh Det 14.1µM
N#Cc1cc([N+](=O)[O-])ccc1Oc1cccc(/C=N/NC(=O)c2cccc(Cl)c2)c1	Cruzain noTriton 25.1µM
CCc1ccc(NC(=O)CCNS(=O)(=O)c2ccc3c(c2)oc(=O)n3C)cc1	none
CCOc1ccc(C2c3[nH]c4ccccc4c3CCN2C(=O)CSCc2ccc(F)cc2)cc1 (stereo unspecified)	Cruzain noTriton 10µM
CCc1cccc(NS(=O)(=O)c2cc(-c3cnc(C)o3)ccc2OC)c1	none
CCN(Cc1ccccc1)c1ccc(/C=N/NS(=O)(=O)c2cccc([N+](=O)[O-])c2)cc1	Cruzain noTriton 25µM
CN(C)S(=O)(=O)c1cccc(NC(=S)NN=C(Cc2ccccc2)Cc2ccccc2)c1	Cruzain noTriton 32µM
O=C(/C=C/c1cccs1)Nc1ccc(N2CCOCC2)c(S(=O)(=O)Nc2cc(Cl)ccc2Cl)c1	Cruzain noTriton 5µM
O=C(/C=C/c1ccccc1)N1CCN(Cc2cc(=O)n3nc(-c4ccccc4)sc3n2)CC1	none
COc1ccc(OC)c(CNC(=O)c2cc(S(=O)(=O)N3CCC(C)CC3)cn2C)c1	Cruzain noTriton inconclusive
CCn1c(C)c(C)c2cc(C(=O)Nc3cccc(Cl)c3)ccc21	Cruzain noTriton inconclusive
COc1ccc(OC)c(/C=N/NC(=O)Cc2nc3ccccc3[nH]2)c1	Cruzain noTriton inconclusive, Cruzain inh Det 22µM
CCN(CC)c1ccc(NC(=O)c2cccn2-c2nnc(N3CCCCC3)s2)c(C)c1	none
O=C(Nc1ccc(N=Nc2ccccc2)cc1)c1ccc(Cl)cc1Cl	Cruzain noTriton 12.6µM
CC1CCc2c(sc3nnn(Cc4ccc(F)cc4)c(=O)c23)C1 (stereo unspecified)	none
COc1cc(-c2nc(Cn3nnc(C(=O)Nc4cccc(Cl)c4)c3C)c(C)o2)cc(OC)c1OC	none
COc1ccccc1NC(=O)C1CCCN(c2ncnc3onc(-c4ccc(F)cc4)c23)C1 (stereo unspecified)	Cruzain noTriton inconclusive
CCCOc1ccc(C2C(=O)N(C3CCCCCC3)CC(=O)N2CCC)cc1OC (stereo unspecified)	none
Cc1ccc(NC(=O)CN2C(=O)c3cccnc3Sc3ccccc32)cc1C	none
O=C(NCc1cccc(Cl)c1)c1cc2c(s1)-c1ccccc1SC2	Cruzain noTriton 25.1µM
Cc1ccc2oc(=O)c3cc(C(=O)Nc4ccc(F)cc4F)sc3c2c1	none
O=S1(=O)CCN(Cc2cccc(Cl)c2)CC1	none
Cc1nc2cnc(N3CCOCC3)nc2n(CCC#N)c1=O	none
CCOC(=O)C1CCN(c2ncnc3c2oc2ccccc23)CC1	none
CCOC(=O)c1c(NC(=S)Nc2cccc(C)c2)sc2c1CC(C)(C)SC2	Cruzain noTriton 20µM
S=C(NCc1ccc2c(c1)OCO2)Nc1ccc(-c2nc3ccccc3[nH]2)cc1	Cruzain noTriton 20µM
Cc1nnc(SCC(=O)N2c3ccccc3CC2C)s1 (stereo unspecified)	none
COc1ccccc1NS(=O)(=O)c1cc(NC(=O)c2ccncc2)ccc1N1CCOCC1	Cruzain noTriton inconclusive
Cc1cc2oc(=O)cc(-c3ccccc3)c2c(C)c1-c1ccc(F)c(Cl)c1	Cruzain noTriton 5.62µM
CCCCCCC(=O)Nc1nc(C)c(-c2csc(Nc3cc(Cl)ccc3C)n2)s1	Cruzain noTriton 10µM
COc1ccc(N2C(=O)CSC23CCC(C(C)(C)C)CC3)cc1 (stereo unspecified)	Cruzain noTriton inconclusive
O=C1OCCN1C(=O)[C@H]1[C@H](c2ccc(Cl)cc2)C(c2ccc(F)cc2)=NN1c1ccccc1	Cruzain noTriton inconclusive
O=C(Cc1ccc(Cl)cc1)Nc1ccc(NC(=O)c2ccccc2)cc1	Cruzain noTriton 25µM

Screens from PubChem BioAssay.
